The results in this text go back to PubChem BioAssay.

The source made the active and inactive calls. Unless noted, how the calls were made is not given here.

Assay [1] is described as follows: HepG2 liver cancer cell viability effects, profiling panel, resazurin fluorescence, 24 h, PK04 Diversity Set (AID 1172). The conditions noted are these: higher = more signal. On the technique in general: Alamar Blue is a resazurin reagent that responds to reducing activity.
The nature of assay [2]: basal S. cerevisiae growth modulation, no modifier, primary screen, OD600, strain BY4716, 24 h, basal condition (AID 1173). The conditions noted are these: OD600, 24 h, higher = more signal, called active from +8 up or from −8 down.
A short description of assay [3]: MM1S myeloma cell viability, profiling panel, resazurin fluorescence, basal, 24 h, PK04 Diversity Set (AID 1174).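 Further: MM1S multiple myeloma cell line.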 Conditions: higher = more signal, called active from +8 up or from −8 down.
Assay [4] addresses Dihydroorotate dehydrogenase (quinone), mitochondrial (Plasmodium falciparum (isolate 3D7)) (UniProt Q08210). Description: PfDHODH enzyme inhibitors, primary screen, biochemical, C-terminal His tag, absorbance 600 nm (AID 1175).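 Further: recombinant parasite enzyme with a five histidine tag at its C terminus.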 Conditions: DCIP absorbance 600 nm, higher = more signal, called active from +8 up or from −8 down.
Assay [5] in a line: P. aeruginosa biofilm formation inhibitors, primary screen, strain PAO1, LB-PBS medium, absorbance 600 nm (AID 1176). The conditions noted are these: P. aeruginosa PAO1 growth/biofilm, A600, 12 h; higher = more signal.
Assay [6] is described as follows: S. cerevisiae RM11-1a growth modifiers, primary screen, strain RM11-1a, OD600, basal, 24 h (AID 1177).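 Further: cultures grown under basal conditions with no added stressor.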 Conditions: OD600, 24 h, higher = more signal, called active from +8 up or from −8 down.
Assay [7] in a line: E. coli acrAB mutant growth effects, primary screen, E. coli filamentation inducers, strain DRC39, OD650, 24 h (AID 1178).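 Further: growth measured as culture turbidity by optical density at 650 nm.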 The conditions noted are these: higher = more signal, called active from +8 up or from −8 down.
Assay [8] is described as follows: E. coli acrAB mutant growth effects, primary screen, E. coli filamentation inducers, strain DRC39, OD650, 48 h (AID 1179).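 Further: screen aims at cell division blockers that make cells filament.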 Conditions: E. coli DRC39 delta-acrAB growth, higher = more signal, called active from +8 up or from −8 down.
Assay [9] can be described thus: RPMI8226 myeloma cell viability, profiling panel, resazurin fluorescence, basal, 24 h, PK04 Diversity Set (AID 1180).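 Further: RPMI8826 multiple myeloma cell line at 5000 cells per well.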 The conditions noted are these: higher = more signal.
Assay [10] deals with E3 ubiquitin-protein ligase XIAP (Homo sapiens) (UniProt P98170). Description: XIAP binders, primary screen, biophysical, small-molecule microarray, fluorescence 635 nm (AID 1181).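 Further: score merges 667 nm emission and signal to noise over triplicate slides.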 The conditions noted are these: small-molecule microarray binding, higher = more signal.
Chain of E3 ubiquitin-protein ligase XIAP (Homo sapiens) (P98170 whole entry, looked up): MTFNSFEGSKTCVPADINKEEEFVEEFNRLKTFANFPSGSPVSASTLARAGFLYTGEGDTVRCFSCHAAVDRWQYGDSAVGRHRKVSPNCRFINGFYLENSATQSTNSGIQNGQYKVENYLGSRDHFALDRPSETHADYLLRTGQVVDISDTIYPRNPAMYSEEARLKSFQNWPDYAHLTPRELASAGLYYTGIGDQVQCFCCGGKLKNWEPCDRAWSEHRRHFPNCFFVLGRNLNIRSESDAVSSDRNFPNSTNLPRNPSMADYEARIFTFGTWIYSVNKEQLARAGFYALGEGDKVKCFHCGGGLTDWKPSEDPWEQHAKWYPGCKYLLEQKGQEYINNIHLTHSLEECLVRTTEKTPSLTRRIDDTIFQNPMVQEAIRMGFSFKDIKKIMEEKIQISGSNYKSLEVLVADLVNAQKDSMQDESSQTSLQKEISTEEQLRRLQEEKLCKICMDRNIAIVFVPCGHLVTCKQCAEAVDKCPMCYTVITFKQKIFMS
In assay [11] the test system is XIP peptide (Xip251-270) binding. The experiment in a line: small-molecule binders of XIP peptide, primary screen, biochemical, small-molecule microarray, fluorescence 635/667 nm, 0.1 µg/mL protein (AID 1182). Conditions: fluorescent protein binding, 635 nm, higher = more signal, called active from +8 up or from −8 down.
In the next assay the test system is XIP peptide (Xip251-270). Description: small-molecule binders of XIP peptide, primary screen, biochemical, small-molecule microarray, fluorescence 635/667 nm, 0.5 µg/mL protein (AID 1183). Conditions: small-molecule microarray binding, fluorescence 635 nm; higher = more signal.
Assay [12] is described as follows: Plasmodium falciparum growth inhibition, primary screen, strain 3D7, DAPI fluorescence, 100 nL (AID 1184).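 Further: parasites grown inside human red blood cells in medium with human serum.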 The conditions noted are these: P. falciparum 3D7 growth, 3 d, higher = more signal.
Assay [13] addresses Homeobox protein Hox-A13 (Mus musculus) (UniProt Q62424). The experiment in a line: inhibitors of HoxA13-DNA binding, primary screen, biochemical, fluorescence polarization, labeled oligonucleotide (AID 1185). The conditions noted are these: 15 min, higher = more signal, called active from +8 up or from −8 down. On the technique in general: In fluorescence polarisation assays a small probe gives low polarisation when free and higher when bound to something large.

A short description of assay [14]: inhibitors of hydroxyurea-induced Chk1 phosphorylation, primary screen, imaging, HeLa, phospho-Chk1 antibody, percent positive cells (AID 1186). Conditions: hydroxyurea-induced phospho-Chk1 immunofluorescence imaging, higher = more signal.
Assay [15] in a line: inhibitors of hydroxyurea-induced Chk1 phosphorylation, primary screen, imaging, HeLa, phospho-Chk1 nuclear intensity (AID 1187). Conditions: hydroxyurea-induced phospho-Chk1 immunofluorescence imaging, higher = more signal.

Chain of Homeobox protein Hox-A13 (Mus musculus) (Q62424 whole entry, looked up): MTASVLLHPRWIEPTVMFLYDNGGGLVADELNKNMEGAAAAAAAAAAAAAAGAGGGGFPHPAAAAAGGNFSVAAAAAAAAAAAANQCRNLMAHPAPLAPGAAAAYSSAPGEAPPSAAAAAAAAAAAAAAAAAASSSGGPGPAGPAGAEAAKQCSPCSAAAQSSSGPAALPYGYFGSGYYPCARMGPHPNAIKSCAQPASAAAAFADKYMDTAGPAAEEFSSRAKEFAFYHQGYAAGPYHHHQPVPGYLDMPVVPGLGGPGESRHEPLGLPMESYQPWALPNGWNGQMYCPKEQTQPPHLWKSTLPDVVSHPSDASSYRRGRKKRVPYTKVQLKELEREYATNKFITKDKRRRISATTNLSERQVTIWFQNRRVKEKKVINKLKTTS
Chain of Dihydroorotate dehydrogenase (quinone), mitochondrial (Plasmodium falciparum (isolate 3D7)) (Q08210 whole entry, looked up): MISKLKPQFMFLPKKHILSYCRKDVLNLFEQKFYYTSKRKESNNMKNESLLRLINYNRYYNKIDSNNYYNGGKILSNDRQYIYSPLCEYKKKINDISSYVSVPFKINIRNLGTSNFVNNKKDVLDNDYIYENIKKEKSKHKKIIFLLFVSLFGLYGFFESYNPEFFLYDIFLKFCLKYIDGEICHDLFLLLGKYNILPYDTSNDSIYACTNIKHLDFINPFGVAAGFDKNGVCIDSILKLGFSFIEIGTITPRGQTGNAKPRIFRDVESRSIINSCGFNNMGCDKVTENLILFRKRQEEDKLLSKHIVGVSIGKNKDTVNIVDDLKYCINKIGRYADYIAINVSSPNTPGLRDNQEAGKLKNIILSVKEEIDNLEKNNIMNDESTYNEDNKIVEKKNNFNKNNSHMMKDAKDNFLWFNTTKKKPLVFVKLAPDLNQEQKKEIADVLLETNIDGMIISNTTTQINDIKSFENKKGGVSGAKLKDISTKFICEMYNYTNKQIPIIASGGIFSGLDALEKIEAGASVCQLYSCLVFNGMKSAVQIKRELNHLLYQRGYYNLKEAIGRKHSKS

For `COc1ccc([Si](C)(C)[C@H]2[C@H](CC(=O)N3Cc4ccccc4C[C@H]3CO)O[C@@]3(C(=O)N(C)c4ccccc43)[C@@H]2C)cc1`, the z-score in [1] is -0.894; in assay [2], -3.38 (inactive); in assay [3] it was -1.97 (inactive); in [5] it was -0.695 (inactive); in assay [6], 0.0745 (inactive); in [7] it was -1.44 (inactive). Moreover, the z-score in assay [8] was -1.38 (inactive); in assay [9] it was -2.06; in [12] it was -2.63; in assay [13], -5.59 (inactive); in [14], 0.227 (inactive); in assay [15] it was 0.169 (inactive). Besides, the composite z-score in assay [4] was -1.45 (inactive); in assay [10] it was 0.119; in assay [11], 0.958 (inactive); in the assay on XIP peptide (Xip251-270), 0.808.
As to `O=C(NCC(O)CO)[C@@]1(CCS(=O)(=O)c2ccccc2)N=C(c2ccc(OCCCO)cc2)O[C@H]1c1ccccc1` (some centres undefined), the z-score in assay [1] is -0.748; in [2], -0.386 (inactive); in [3], -0.133 (inactive); in [5], 0.618 (inactive); in [6], -0.707 (inactive); in assay [7] it was 0.107 (inactive). Moreover, the z-score in assay [8] was -0.618 (inactive); in assay [9], -0.195; in assay [12], -2.02; in assay [13], -4.76 (inactive); in assay [14], -0.579 (inactive); in assay [15], -0.282 (inactive). Also, the composite z-score in assay [4] was -0.637 (inactive); in assay [10], 0.0341; in assay [11] it was 2.08 (inactive); in the assay on XIP peptide (Xip251-270), 0.0777.
With `NC(=O)N1C(=O)C2C(C1=O)C1C=C(CCCO)C2C(c2ccc(CN3CCCC3)cc2)N1Cc1sc2ccccc2c1Cl` (centres undefined), the z-score in assay [1] was -0.968; in assay [2] it was -2.06 (inactive); in assay [3], -1.29 (inactive); in assay [5], 0.0721 (inactive); in assay [6], -0.243 (inactive); in assay [7] it was -0.291 (inactive). The z-score in assay [8] is -0.693 (inactive); in assay [9] it was -1.04; in assay [12], -0.44; in assay [13], -4.57 (inactive); in assay [14], 0.252 (inactive); in assay [15], 0.175 (inactive). Further, the composite z-score in assay [4] was 0.574 (inactive); in assay [10] it was -0.167; in assay [11] it was -0.211 (inactive); in the assay on XIP peptide (Xip251-270), 0.245.
For `COCCCN1C(=O)[C@@]2(c3ccc([N+](=O)[O-])cc3)CC(=O)N(CC34CC5CC(CC(C5)C3)C4)[C@@H]2c2ccc(CO)cc21`, the z-score in assay [1] was -0.35; in assay [2] it was 1.09 (inactive); in assay [3], -0.566 (inactive); in assay [5], 0.792 (inactive); in assay [6], 0.0202 (inactive); in assay [7], 0.2 (inactive). For the same compound, the z-score in assay [8] was 0.334 (inactive); in assay [9], -0.79; in [12], -0.243; in assay [13], -0.113 (inactive); in assay [14] it was -0.313 (inactive); in assay [15], -0.793 (inactive). Further, the composite z-score is -6.02 (inactive) in [4], 0.113 in assay [10], 0.264 (inactive) in assay [11] and 0.578 in the assay on XIP peptide (Xip251-270).
For the compound `COc1ccc([Si](C)(C)[C@H]2[C@H](CCO)O[C@@]3(C(=O)N(Cc4cccc(N5C(=O)c6ccccc6Oc6ccccc65)c4)c4ccccc43)[C@@H]2C)cc1`, the z-score in assay [1] was -1.86; in assay [2], -0.653 (inactive); in [3], -2.97 (inactive); in assay [5] it was 1.01 (inactive); in [6] it was 3.62 (inactive); in assay [7] it was 1.42 (inactive). Further, the z-score in assay [8] is 0.597 (inactive); in [9], -4.05; in [12], -2.82; in [13] it was -0.884 (inactive); in assay [14], -0.432 (inactive); in assay [15], -0.702 (inactive). Also, the composite z-score in assay [4] was 0.75 (inactive); in assay [10] it was -0.115; in [11], 0.505 (inactive); in the assay on XIP peptide (Xip251-270) it was 0.571.
`C=CCC(OC(C)=O)[C@@H]1[C@@H](N(Cc2ccc(-c3cccc(C(F)(F)F)c3)o2)C(=O)Cc2ccc(F)cc2)c2cc(OCCCO)ccc2N1C(=O)Cc1ccc2ccccc2c1` (some centres undefined): the z-score is 0.533 in assay [1]; 0.658 (inactive) in assay [2]; 0.647 (inactive) in assay [3]; 1.13 (inactive) in [5]; -0.245 (inactive) in assay [6]; -0.241 (inactive) in assay [7]. The z-score in assay [8] was -0.088 (inactive); in [9], 0.0748; in assay [12] it was -0.328; in assay [13], -0.668 (inactive); in assay [14], 0.19 (inactive); in assay [15] it was 0.0472 (inactive). Besides, the composite z-score in assay [4] is -1.35 (inactive); in assay [10], -0.132; in [11], -0.068 (inactive); in the assay with XIP peptide (Xip251-270) it was -0.293.
Regarding `[N-]=[N+]=NCc1ccccc1[C@@H]1OC(c2ccc(OCCCO)cc2)=N[C@]1(Cc1ccccc1N=[N+]=[N-])C(=O)NCC(O)CO` (some centres undefined), the z-score was -0.897 in [1]; -0.815 (inactive) in assay [2]; -0.954 (inactive) in assay [3]; 0.507 (inactive) in assay [5]; 0.628 (inactive) in assay [6]; -0.0582 (inactive) in [7]. For the same compound, the z-score was 0.625 (inactive) in [8]; -1.47 in assay [9]; -2.31 in [12]; -2.19 (inactive) in assay [13]; -0.168 (inactive) in [14]; 0.0749 (inactive) in [15]. Moreover, the composite z-score in [4] is -0.728 (inactive); in assay [10], 0.243; in [11], 1.45 (inactive); in the assay with XIP peptide (Xip251-270) it was 0.5.
As to `CC(=O)c1ccc(C(O)C2C=CC3C(=O)N(c4ccccc4)C(=O)C3N2Nc2ccc(C(C)C)cc2)cc1` (centres undefined), the z-score in [1] was -0.866; in assay [2] it was -0.829 (inactive); in [3], -1.44 (inactive); in [5], 0.503 (inactive); in assay [6], 0.677 (inactive); in assay [7] it was 0.481 (inactive). Moreover, the z-score is 0.463 (inactive) in assay [8]; -0.721 in assay [9]; -1.33 in assay [12]; -2.09 (inactive) in assay [13]; 0.0577 (inactive) in assay [14]; -0.371 (inactive) in assay [15]. Also, the composite z-score was 0.774 (inactive) in [4], 0.102 in assay [10], 0.248 (inactive) in [11] and 0.525 in the assay with XIP peptide (Xip251-270).
`C=C(/C(=C/C[C@@H](OC(C)=O)c1cccc(OCCO)c1)c1cnc2ccccc2c1)C(C)C`: the z-score was -0.682 in [1]; -0.517 (inactive) in assay [2]; -0.421 (inactive) in [3]; -0.104 (inactive) in assay [5]; 0.183 (inactive) in assay [6]; 0.12 (inactive) in assay [7]. The z-score in assay [8] is -0.406 (inactive); in assay [9] it was 0.213; in assay [12], -2.95; in assay [13] it was -5.04 (inactive); in assay [14], 0.0066 (inactive); in [15] it was 0.0865 (inactive). Moreover, the composite z-score in assay [4] was -3.98 (inactive); in [10], -0.157; in assay [11], -0.136 (inactive); in the assay on XIP peptide (Xip251-270), 0.725.
